Source: PubChem BioAssay (National Center for Advancing Translational Sciences (NCATS))
L3MBTL1 inh: inhibitors of human L3MBTL1 | Potency, µM (titrated, usually from 57.1 µM), for inactives: at the top dose activity, negative = inhibition, actives largely listed as inhibitors | actives 0.66% (n = 230,000) | Q9Y468 | AlphaScreen L3MBTL1–H3K9me1 peptide binding; further: on the % scale 0 is the no-effect control and ±100 the full control effect; nearly all actives have a fitted effect of over 60% in size
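Displacement of a biotinylated histone H3(1-15) peptide monomethylated at Lys9 (75 nM) from L3MBTL1 (50 nM) was measured by AlphaScreen after a 30 min room-temperature compound incubation; cefsulodin titration served as intraplate control.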
BAZ2B inh: BAZ2B (human) inhibition. actives 4.4% (n = 360,000). Potency, µM (titrated, usually from 114 µM), inactives show top-dose activity change, negative = inhibition, hits mostly inhibitors. AlphaScreen BAZ2B-H3K14Ac peptide displacement. Q9UIF8. AID 504333; further: on the % scale 0 is the no-effect control and ±100 the full control effect; nearly all actives have a fitted effect of over 60% in size
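BAZ2B 50 nM plus b-H3(5-23)K14Ac 50 nM, PBS pH 7.4/0.01% Tween-20, 30 min RT; compound added (max 110 uM), 30 min RT; streptavidin donor/Ni-chelate acceptor beads 10 ug/mL final, 20 min dark; AlphaScreen read.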
HP1b chromo inh: blocks HP1-beta chromodomain binding to methylated histone tails | AID 540317 | Potency, µM (top dose mostly 114 µM), inactives show at the highest dose activity change, negative = inhibition, most hits filed as inhibitors | actives 0.56% (n = 390,000) | AlphaScreen HP1-beta / biotin-H3K9me3 peptide binding; further: nearly all actives have a fitted effect of over 70% in size
Target sequence (P83916 whole entry, looked up): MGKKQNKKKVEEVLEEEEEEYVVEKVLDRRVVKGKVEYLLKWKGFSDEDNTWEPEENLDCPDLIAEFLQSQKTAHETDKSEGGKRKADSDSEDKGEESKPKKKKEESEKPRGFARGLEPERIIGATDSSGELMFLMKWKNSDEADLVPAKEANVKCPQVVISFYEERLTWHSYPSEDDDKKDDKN
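HP1-beta protein (50 nM final) preincubated 30 min at room temperature with biotinylated H3(1-18)K9me3 peptide (50 nM) in PBS pH 7.4, 0.01% Tween-20, then compound added for 30 min. AlphaScreen streptavidin donor/nickel chelate acceptor beads (10 ug/mL final), 30 min dark, luminescence read.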
VDR inh: vitamin D3 receptor (human) inhibition; VDR-SRC2-3 peptide fluorescence polarization, 2 h; Potency, µM, for the others: max response, negative = inhibition, usual class: inhibitors; actives 0.93% (n = 400,000); further: on the % scale 0 is the no-effect control and ±100 the full control effect
Target sequence (P11473 whole entry, looked up): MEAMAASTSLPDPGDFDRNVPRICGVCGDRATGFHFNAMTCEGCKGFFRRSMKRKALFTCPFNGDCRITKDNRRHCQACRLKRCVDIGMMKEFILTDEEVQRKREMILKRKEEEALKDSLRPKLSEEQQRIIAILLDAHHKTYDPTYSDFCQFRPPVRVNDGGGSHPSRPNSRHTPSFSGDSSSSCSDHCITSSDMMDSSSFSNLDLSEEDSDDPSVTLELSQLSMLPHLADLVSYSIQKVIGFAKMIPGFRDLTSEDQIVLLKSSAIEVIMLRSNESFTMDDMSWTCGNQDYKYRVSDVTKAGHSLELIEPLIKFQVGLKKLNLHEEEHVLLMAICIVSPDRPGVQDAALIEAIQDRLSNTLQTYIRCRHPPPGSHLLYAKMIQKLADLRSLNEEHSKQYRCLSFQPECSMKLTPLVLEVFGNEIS
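Compounds are added to VDR with labelled SRC2-3 coactivator peptide and held 2 h at room temperature. Inhibition of the VDR–peptide interaction is then read as a change in fluorescence polarization.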
JMJD2A Tudor: inhibitors of human JMJD2A Tudor domain | AlphaScreen JMJD2A-Tudor / H3K4me3 peptide binding | Potency, µM (doses to about 114 µM), for inactives: at the highest dose activity change, negative = inhibition, usual class: inhibitors | actives 4.4% (n = 390,000); further: on the % scale 0 is the no-effect control and ±100 the full control effect; nearly all actives have a fitted effect of over 50% in size
PLK1 PBD block: inhibitors of human PLK1 polo-box domain binding. P53350. Plk1 PBD binding of FITC phosphopeptide, fluorescence polarization. Potency, µM, without a hit: max response, negative = inhibition, actives largely listed as inhibitors. actives 2.8% (n = 360,000); further: series mostly up to about 57 µM; on the % scale 0 is the no-effect control and ±100 the full control effect; nearly all actives have a fitted effect of over 65% in size
The depositor's hits bear a star; [ ] = another dose, or the depositor's remark. Only some compounds are listed: those with a hit (about 6.9% of all), similar ones and a draw of the others. The call rests on the fitted dose curve; in most records, active means well fitted curve in the direction sought with a large enough effect; inconclusive means small, poorly fitted or top-dose-only effect, or another doubt; inactive means no such curve, though single readings can be large; an effect the other way counts as inactive or inconclusive. Potency means the concentration at half of the fitted maximal effect.

O=C(O)/C=C/C(=O)Nc1ccccc1-c1ccccc1NC(=O)/C=C/C(=O)O was read as L3MBTL1 inh -13.0%, BAZ2B inh -1.4%, HP1b chromo inh 33.4%, VDR inh -9.4%, JMJD2A Tudor 79.4µM* and PLK1 PBD block -24.5%.
`O=C1CCc2nc3ccccc3c(=O)n2N1` gave L3MBTL1 inh 21.7%, BAZ2B inh 56.2µM*, HP1b chromo inh 27.1%, VDR inh 3.3%, JMJD2A Tudor inconclusive and PLK1 PBD block 1.3%.
COc1ccc2nc(-c3cccc(F)c3)sc2c1 was read as JMJD2A Tudor 13.8%.
`CCOc1ccc(N(CC(=O)Nc2ccc3c(c2)OCO3)S(=O)(=O)c2ccccc2)cc1` gave BAZ2B inh -20.9%, HP1b chromo inh -8.6%, VDR inh 6.7% and JMJD2A Tudor -34.3%.
`O=C(O)CCCCCN1C(=O)C(O)=C(C(=O)/C=C/c2ccccc2)C1c1ccc2c(c1)OCO2` (stereo not drawn) gave L3MBTL1 inh -10.5%, BAZ2B inh inconclusive, HP1b chromo inh 19.4%, VDR inh -3.4%, JMJD2A Tudor 22.4µM* and PLK1 PBD block -26.4%.
COc1ccc(CNC(=O)Cn2nnc(-c3ccc(C(F)(F)F)cc3)n2)cc1 was read as BAZ2B inh -6.2%, HP1b chromo inh 40.3%, VDR inh 8.1% and JMJD2A Tudor -29.0%.
For CCCS(=O)(=O)NC(=O)C1(C)CCN(C(=O)COc2ccccc2)C1 (stereo not drawn) the results were PLK1 PBD block -0.9%.
For Cc1cccc(NC(=O)c2c(NC(=O)c3ccco3)sc3c2CCC(C(C)(C)C)C3)c1 (stereo not drawn) the results were BAZ2B inh 3.0%, HP1b chromo inh 58.2%, VDR inh -15.9% and JMJD2A Tudor 3.5%.
For O=C(COc1c(CO)cc(Br)cc1CO)NC1CCCc2ccccc21 (stereo not drawn) the results were L3MBTL1 inh 8.9%, BAZ2B inh -4.0%, HP1b chromo inh -1.9%, VDR inh 3.8%, JMJD2A Tudor -7.2% and PLK1 PBD block -9.5%.
`COc1ccccc1CNC(=O)c1cc2c(=O)oc3ccc(C)cc3c2s1` gave BAZ2B inh -8.0%, HP1b chromo inh 19.7%, VDR inh -1.0% and JMJD2A Tudor -22.2%.
`NC(=O)/C(=N\OC(=O)c1ccco1)c1nc(-c2ccc(Br)cc2)cs1` gave L3MBTL1 inh -0.1%, BAZ2B inh -3.1%, HP1b chromo inh 25.2%, VDR inh -16.1%, JMJD2A Tudor -14.6% and PLK1 PBD block 5.32µM*.
Screening CCc1cccc(CC)c1NC(=O)Cc1csc(C)n1 returned BAZ2B inh -1.1%, HP1b chromo inh 38.6%, VDR inh -5.2% and JMJD2A Tudor -4.1%.
`OCc1cc2c(cn1)[nH]c1ccccc12` gave VDR inh 5.2%.
Nc1cc2nc[nH]c2cc1N was read as L3MBTL1 inh -12.7%, BAZ2B inh 28.2µM*, HP1b chromo inh 41.3%, VDR inh 8.2%, JMJD2A Tudor 50.1µM* and PLK1 PBD block 1.1%.
For CCc1cccc(NC(=O)Cn2nc3c4cc(F)ccc4n(Cc4cccc(C)c4)cc-3c2=O)c1 the results were BAZ2B inh -4.4%, HP1b chromo inh 30.9%, VDR inh 4.0% and JMJD2A Tudor 2.1%.
Screening O=C1CCc2cc(S(=O)(=O)Nc3cccc(C(F)(F)F)c3)ccc2N1 returned JMJD2A Tudor -10.2%.
`Cc1ccc(NS(=O)(=O)c2ccc3c(c2)n(C)c(=O)n3C)cc1` gave BAZ2B inh -23.3%, HP1b chromo inh 31.0%, VDR inh -4.9%, JMJD2A Tudor -6.7% and PLK1 PBD block -2.2%.
`S=c1sscc1-c1ccccc1` gave HP1b chromo inh 20µM*, VDR inh -6.5%, JMJD2A Tudor 31.6µM* and PLK1 PBD block inconclusive.
`CC[C@@H]1[C@H]2CCCC(=O)N3CC[C@@H](C[C@@H]1OC(=O)Nc1ccccc1)[C@@H]23` gave L3MBTL1 inh -5.2%, BAZ2B inh 5.0%, HP1b chromo inh 15.8%, VDR inh -5.1%, JMJD2A Tudor -6.2% and PLK1 PBD block -8.0%.
Screening O=[N+]([O-])c1ccc(CN2CCCCCC2)s1 returned L3MBTL1 inh inconclusive, BAZ2B inh 39.8µM*, HP1b chromo inh 3.16µM*, VDR inh 11.6%, JMJD2A Tudor 20µM* and PLK1 PBD block -15.6%.
Screening CCOCCCn1c(=S)[nH]c2cc(C(=O)N3CCC(C(N)=O)CC3)ccc2c1=O returned L3MBTL1 inh 10.2%, BAZ2B inh inconclusive, HP1b chromo inh 19.2%, VDR inh -12.7%, JMJD2A Tudor 8.91µM* and PLK1 PBD block -4.8%.
Screening COc1ccccc1N1CCN(C(=O)CSc2nc3ccccc3nc2Cc2ccccc2)CC1 returned BAZ2B inh -20.8%, HP1b chromo inh 9.4%[57 µM], VDR inh -5.4% and JMJD2A Tudor -35.4%.
`CC(=Nc1cc(C(=O)c2ccccc2)ccc1N)C1=C(O)CC(C)(C)CC1=O` gave BAZ2B inh 2.3%, HP1b chromo inh -32.5%, VDR inh -8.2%, JMJD2A Tudor inconclusive and PLK1 PBD block 29.9µM*.
`COc1ccc(CNC(=O)CCS(=O)(=O)c2ccc(Br)cc2)cc1` gave BAZ2B inh 50.1µM*, HP1b chromo inh inconclusive, VDR inh -12.3%, JMJD2A Tudor inconclusive and PLK1 PBD block inconclusive.
`NC(=O)C1CCN(C(=O)CN2CCN(c3cccc(C(F)(F)F)c3)CC2)CC1` gave L3MBTL1 inh 3.9%, BAZ2B inh 1.8%, HP1b chromo inh -4.4%, VDR inh -6.5%, JMJD2A Tudor 89.1µM* and PLK1 PBD block inconclusive.
O=C(O)c1ccc2nc(C(F)(F)F)[nH]c2c1 was read as L3MBTL1 inh 2.2%, BAZ2B inh -7.1%, HP1b chromo inh 46.0%, VDR inh 20.6%, JMJD2A Tudor -5.3% and PLK1 PBD block -1.5%.
